From PubChem BioAssay (Tox21)
Where “and” joins values, the source holds several entries; their conditions need not be identical. Equal values may be shown once. Results filed as inconclusive are left out. A call without a number means that no potency is given here. Some structures have more than one record in an assay (separate samples or runs), and their calls can disagree. Calls of active or inactive are those of the source. Unless noted, calls follow the shape of the dose curve; as a rule, active = well fitted curve in the direction sought with a large enough effect in the repeat runs; inconclusive = weak or mixed curves; inactive = no such curve, though single readings can be large; an effect the other way counts as inactive or inconclusive.

How the values were obtained:
[1] = qHTS assay to identify small molecule agonists of H2AX - cell viability counter screen (AID 1224847; calls by dose curve;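 also: wild-type CHO-K1 cells; top concentration of the series differs between compounds; nearly all actives have a fitted effect of over 30% in size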)
Procedure, shortened: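 CHO-K1 wt, 1000 cells/well, o/n 37C; cpds 15 conc, 3 h 37C, 0.76% DMSO; CellTiter-Glo, 30 min RT, luminescence.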

[2] = qHTS assay to identify small molecule antagonists of the estrogen related receptor (ERR) signaling pathway from Tox21 library (AID 1224848); also: nearly all actives have a fitted effect of over 50% in size; also: potency is read from the fitted curve at half-maximal effect
Procedure, shortened: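 Antagonist-mode screen of the Tox21 10K library in an NTP-provided ERR reporter cell line; 18 h compound exposure at 37 C, luminescence measured with ONE-Glo.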

[3] = qHTS assay to identify small molecule agonists of the estrogen related receptor (ERR) signaling pathway from Tox21 library (AID 1224849; calls by dose curve; also: nearly all actives have a fitted effect of over 15% in size); settings: ERR reporter cell line, ONE-Glo luciferase, 18 h; at 92.4 µM (top of the series)
Procedure, shortened: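 ERR reporter cell line (NTP) seeded, rested 6 h at 37 C/5% CO2, then pinned with Tox21 compounds in DMSO. After 18 h at 37 C, ONE-Glo luciferase luminescence was read following 30 min at room temperature.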

[4] = qHTS RealTime-Glo MT Cell Viability Assay in HepG2 cells - 24 hour (AID 1224867); also: nearly all actives have a fitted effect of over 50% in size
Procedure, shortened: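 HepG2 cells were seeded at 600 cells/well together with NanoLuc luciferase and a cell-permeant prosubstrate, preincubated 5 h at 37 C/5% CO2, then pin-dosed with compounds in DMSO. Nonlytic luminescence from viable cells was read at each time point.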

[5] = qHTS RealTime-Glo MT Cell Viability Assay in HEK293 cells - 32 hour (AID 1224868); also: nearly all actives have a fitted effect of over 50% in size; also: potency is read from the fitted curve at half-maximal effect
Procedure, shortened: (§1)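 HEK293 cells were seeded at 600 cells/well together with NanoLuc luciferase and cell-permeant prosubstrate, preincubated 5 h at 37 C/5% CO2, then given compound in DMSO by pintool. Luminescence from viable-cell prosubstrate reduction was read repeatedly over 40 h.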

[6] = A CellTox Green Cytotoxicity Assay to monitor cytotoxicity in HEK293 cells - 0 hour (AID 1224869); also: nearly all actives have a fitted effect of over 50% in size
Procedure, shortened: (§2)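 HEK293 cells premixed with CellTox Green dye were seeded at 600 cells/well and left 5 h at 37 C/5% CO2 before pin transfer of 23 nL compound in DMSO. Fluorescence from dye bound to dead-cell DNA was read during 40 h treatment.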

[7] = qHTS RealTime-Glo MT Cell Viability Assay in HepG2 cells - 40 hour (AID 1224870); also: nearly all actives have a fitted effect of over 50% in size
Procedure, shortened: (§3)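 Real-time viability: cells seeded at 600 per well together with NanoLuc and cell-permeant prosubstrate, compounds added after 5 h incubation. Luminescence tracked at 0, 8, 16, 24, 32 and 40 h of exposure.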

[8] = A CellTox Green Cytotoxicity Assay to monitor cytotoxicity in HEK293 cells - 40 hour (AID 1224871); also: nearly all actives have a fitted effect of over 45% in size; also: potency is read from the fitted curve at half-maximal effect
Procedure, shortened: as §2

[9] = qHTS RealTime-Glo MT Cell Viability Assay in HepG2 cells - 8 hour (AID 1224873); also: nearly all actives have a fitted effect of over 55% in size
Procedure, shortened: as §3

[10] = qHTS RealTime-Glo MT Cell Viability Assay in HEK293 cells - 16 hour (AID 1224872); also: nearly all actives have a fitted effect of over 50% in size; also: potency is read from the fitted curve at half-maximal effect
Procedure, shortened: as §1

| Compound | Potency [1] | Potency [2] | activity change, positive = activation [3] | outcome [4] | Potency [5] | outcome [6] | outcome [7] | Potency [8] | outcome [9] | Potency [10] |
| --- | --- | --- | --- | --- | --- | --- | --- | --- | --- | --- |
| CCC(O)OC(O)CC (centres undefined) | inactive | inactive | 4% (inactive) and 3.85% (inactive) | inactive | inactive | inactive | inactive | inactive | inactive | – |
| C=C(C)C(=O)O[C@H]1C[C@@H]2CC[C@@]1(C)C2(C)C | inactive | 4.83 µM (active) and inactive | -82.3% (inactive) and 8.09% (inactive) | inactive | 15.4 µM (active) and inactive | inactive | inactive | 12.2 µM (active) and inactive | inactive | 15.4 µM (active) and inactive |
| CC(C)(N)CO | inactive | inactive | 3.88% (inactive) and 1.99% (inactive) | inactive | inactive | inactive | inactive | inactive | inactive | inactive |
| CSCCC=O | inactive | inactive | 9.1% (inactive) and 4.08% (inactive) | inactive | inactive | inactive | inactive | inactive | inactive | inactive |
| Nc1ccccc1[N+](=O)[O-] | inactive | inactive | 9.45% (inactive) and 1.58% (inactive) | inactive | inactive | inactive | inactive | inactive | inactive | – |
| O=C(O)c1ccccc1C(c1ccc(O)cc1)c1ccc(O)cc1 | inactive | inactive | 4.92% (inactive) and 4.34% (inactive) | inactive | inactive | inactive | inactive | inactive | inactive | inactive |
| Fc1ccc(Br)cc1 | inactive | inactive | -0.613% (inactive) and 3.34% (inactive) | inactive | inactive | inactive | inactive | inactive | inactive | inactive |
| CCCCCCCCCCCCCCCO | inactive | inactive | -0.174% (inactive) | inactive | inactive | inactive | inactive | inactive | inactive | inactive |
| c1ccc2c(c1)ccc1ccccc12 | inactive | 47.2 µM (active) and 24.3 µM (active) | -34.9% (inactive) and -32.3% (inactive) | inactive | inactive | inactive | inactive | – | inactive | – |
| Nc1cc([N+](=O)[O-])ccc1O | inactive | inactive | -4.29% (inactive) and 0.807% (inactive) | inactive | inactive | inactive | inactive | inactive | inactive | inactive |
| CC1=CC(=O)NS(=O)(=O)O1 | inactive | – | – | inactive | inactive | inactive | inactive | inactive | inactive | inactive |
| CCc1cccc(C)c1N | inactive | inactive | -1.49% (inactive) | inactive | inactive | inactive | inactive | inactive | inactive | inactive |
| OC[C@H]1O[C@@](CO)(O[C@H]2O[C@H](CO)[C@@H](O)[C@H](O)[C@H]2O)[C@@H](O)[C@@H]1O | inactive | inactive | 6.61% (inactive) and 1.2% (inactive) | – | – | inactive | – | inactive | – | – |
| O=C(CC(C(=O)OC1CCCCC1)S(=O)(=O)O)OC1CCCCC1 (centres undefined) | inactive | inactive | 3.03% (inactive) and -2.61% (inactive) | inactive | inactive | inactive | inactive | inactive | inactive | inactive |
| CC(C)CC(=O)CC(C)C | inactive | inactive | 0.354% (inactive) and 0.455% (inactive) | inactive | inactive | inactive | inactive | inactive | inactive | inactive |
| CC(=O)Nc1ccccc1 | inactive | – | – | inactive | inactive | inactive | inactive | inactive | inactive | inactive |
| COCCCOc1ccnc(CS(=O)c2nc3ccccc3[nH]2)c1C (centres undefined) | inactive | inactive | -25.6% (inactive) | inactive | 9.74 µM (active) and inactive | inactive | inactive | inactive | inactive | – |
| CN(C)CCOCCN(C)C | inactive | inactive | -5.24% (inactive) and -0.172% (inactive) | inactive | inactive | inactive | inactive | inactive and 43.6 µM (active) | inactive | – |
| COc1ccc(NC(C)=O)cc1N | inactive | – | – | inactive | inactive | inactive | inactive | inactive | inactive | inactive |
| OCC(CO)(CBr)CBr | inactive | inactive | 2.42% (inactive) and 0.192% (inactive) | inactive | inactive | inactive | inactive | inactive | inactive | – |
| O=S1(=O)CC=CC1 | inactive | – | – | inactive | inactive | inactive | inactive | inactive | inactive | inactive |
| O=C(Oc1ccccc1)c1ccccc1 | inactive | inactive | 4.89% (inactive) and 5.21% (inactive) | inactive | inactive | inactive | inactive | inactive | inactive | inactive |
| OCCOCCOCCO | inactive | inactive | -2.92% (inactive) and 6.58% (inactive) | inactive | inactive | inactive | inactive | inactive | inactive | – |
